Results taken from PubChem BioAssay AID2751 (The Scripps Research Institute Molecular Screening Center, 2010).
The whole screen tested about 320,000 compounds, of which about 2,200 (0.69%) were called active. No stated cut-off is given here; in the data, active means inhibition above about 43%; inactive means the rest. The sample as a whole holds a higher share of actives than the screen did.

biological target: Prolyl endopeptidase-like (Homo sapiens) (UniProt Q4J6C6); assay: PREPL enzyme inhibitors, primary screen, biochemical, fluorescence polarization (AID 2751); settings: recombinant PREPL, fluorescence polarization activity-based probe; at 5.96 µM; active compounds read high;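 further: 0% = enzyme with DMSO and 100% = wells lacking enzyme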
Sequence (Q4J6C6 whole entry, looked up): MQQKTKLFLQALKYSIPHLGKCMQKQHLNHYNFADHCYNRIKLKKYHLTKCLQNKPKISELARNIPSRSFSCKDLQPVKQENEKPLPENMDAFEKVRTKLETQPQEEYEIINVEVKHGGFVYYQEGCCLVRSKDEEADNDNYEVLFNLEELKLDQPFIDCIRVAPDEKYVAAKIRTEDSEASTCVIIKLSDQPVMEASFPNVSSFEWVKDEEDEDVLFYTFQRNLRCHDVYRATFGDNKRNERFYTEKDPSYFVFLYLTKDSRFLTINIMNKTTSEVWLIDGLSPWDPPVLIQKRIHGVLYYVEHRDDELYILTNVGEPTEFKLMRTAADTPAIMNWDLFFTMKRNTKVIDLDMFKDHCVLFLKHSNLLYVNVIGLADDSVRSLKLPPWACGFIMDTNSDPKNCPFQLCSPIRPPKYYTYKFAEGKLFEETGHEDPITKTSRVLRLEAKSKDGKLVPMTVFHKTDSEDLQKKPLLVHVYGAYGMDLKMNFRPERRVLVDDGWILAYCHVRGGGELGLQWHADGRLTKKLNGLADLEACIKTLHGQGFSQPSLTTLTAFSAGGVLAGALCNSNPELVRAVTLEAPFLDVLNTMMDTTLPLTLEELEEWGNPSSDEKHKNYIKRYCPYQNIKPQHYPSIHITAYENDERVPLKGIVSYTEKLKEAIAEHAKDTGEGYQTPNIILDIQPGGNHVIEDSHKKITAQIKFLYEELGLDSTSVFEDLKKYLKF

Structure (SMILES)	inhibition
Cc1ccc(/C=N/NC(=O)c2cc3ccccc3cc2O)o1	13.4% (inactive)
Cn1cnc(S(=O)(=O)Nc2ccc3c(c2)OCCO3)c1	-9.35% (inactive)
O=C(CN1C(=O)NC2(CCCCC2)C1=O)NCCc1c[nH]c2ccccc12	6.75% (inactive)
CC(C)(C)C(=O)N1CCC[C@@]1(CO)C(=O)O	6.21% (inactive)
Cc1cccc(N2CCN(C(C)C(=O)N3CCc4ccccc43)CC2)c1C (centres undefined)	18.7% (inactive)
CC(C)Oc1ccc(Oc2ccc(C(F)(F)F)cn2)cc1	14.7% (inactive)
Nc1ccc(Nc2ccccc2)cc1	94.7% (active)
O=c1oc(-c2ccccc2NS(=O)(=O)c2ccc(Cl)cc2)nc2ccccc12	6.42% (inactive)
CC(=O)N1CCN(c2ccc(NCc3ccc(C(C)C)cc3)cc2)CC1	66.9% (active)
CCC/C(C)=N\Nc1nc2c(c(=O)n(C)c(=O)n2C)n1C	11.5% (inactive)
NC(=O)COc1ccc(/C=N/NC(=O)C2CCCN2S(=O)(=O)c2ccc(Cl)cc2)cc1 (centres undefined)	11% (inactive)
Cc1ccc(S(=O)(=O)c2nc(-c3cccs3)oc2NCc2cccnc2)cc1	8.75% (inactive)
CCOc1ccccc1C1CC(c2ccccc2)Nc2nc(N)nn21 (centres undefined)	5.16% (inactive)
CC(C)CCNc1nc(N2CCCC2)c2c(c1C#N)CCN(C)C2	55.6% (active)
Cc1ccc(S(=O)(=O)N2CCN=C2SCc2c(F)cccc2Cl)cc1	11.2% (inactive)
COc1cccc(NC(=O)CN2CCN(CC(=O)Nc3ccccc3Cl)CC2)c1	-3.67% (inactive)
Cc1ccc(Cn2c(SCC(=O)N/N=C/c3ccccc3OCC(=O)O)nc3ccccc32)cc1	-29% (inactive)
C=CC(=O)OCCOCCOCCOCCOC(=O)C=C	-0.81% (inactive)
COc1ccccc1C(=O)NCc1nnc(SC(C)C(=O)Nc2nccs2)n1C (centres undefined)	-8.82% (inactive)
CC(Oc1ccc(F)cc1)C(=O)Nc1ccccc1C(=O)NC1CC1 (centres undefined)	-10.5% (inactive)
COc1ccc(/C=C(\NC(=O)c2ccc(OCC(C)C)cc2)C(=O)OCc2ccco2)cc1	-0.54% (inactive)
CC(C)(C)Nc1nc(-c2ccccn2)nc2ccccc12	47.1% (active)
NS(=O)(=O)c1ccc(CNC(=O)c2ccc(Cl)cc2[N+](=O)[O-])cc1	13.1% (inactive)
CCC(=O)N1c2ccc(S(=O)(=O)NCc3ccco3)cc2CC1C (centres undefined)	-3.18% (inactive)

Structure (SMILES)	inhibition
COc1cccc2cc(C(N)=O)/c(=N\NC(=O)c3ccccc3)oc12	-0.47% (inactive)
O=C(c1ccc(F)cc1)N1CCC(C(=O)N2CCN(S(=O)(=O)c3ccccc3Br)CC2)CC1	5.69% (inactive)
Nc1ccc(-c2nnc(-c3ccccc3)o2)cc1	2.86% (inactive)
CCN1/C(=C/c2ccc3ccc(C)cc3[n+]2CC)Sc2ccccc21	53.4% (active)
CCN1/C(=C\c2ccc3ccccc3[n+]2CC)Sc2cc(C)ccc21	52.8% (active)
Cc1ccc(C)c(OCC(=O)N2CCN(C(=O)c3ccco3)CC2)c1	1.04% (inactive)
Cc1ncn(C23CC4CC(CC(O)(C4)C2)C3)n1	3.85% (inactive)
CCCn1c(SCC(=O)Nc2ccc(C)c(S(=O)(=O)N3CCOCC3)c2)n[nH]c1=O	3.91% (inactive)
O=C1N[C@@H](c2ccccc2)COC(=O)[C@H](Cc2ccc(F)cc2)C/C=C\C[C@@H]1CC(=O)N(CCO)Cc1ccccc1	36% (inactive)
O=C(Nc1ccc([N+](=O)[O-])cc1)C1CC12CCC2 (centres undefined)	1.87% (inactive)
CCn1c(=S)sc2c(=O)n(CC(=O)Nc3ccc(OC)cc3)c(C)nc21	7.88% (inactive)
Cc1ccsc1/C=C1\SC(N2CCOCC2)=NC1=O	5.64% (inactive)
Cc1snc(SCc2c(F)cccc2Cl)c1C#N	10% (inactive)
O=C(CN1CCOCC1)Nc1c2c(nc3c1CCC3)CCC2	-8.04% (inactive)
Cc1ccc(C2CC(c3cccc(C)c3)n3nc(N)nc3N2)cc1 (centres undefined)	54.5% (active)
CCC(=O)Nc1cc(C(F)(F)F)ccc1N1CCCC1	8.09% (inactive)
O=C1c2ccccc2C(=O)c2c1cccc2N1CCN(C/C=C/c2ccccc2)CC1	87.2% (active)
CC(CNc1ccc([N+](=O)[O-])cc1)NC(=O)c1ccccc1Br (centres undefined)	4.76% (inactive)
CC(C)CN(C(=O)CN1CCN(S(=O)(=O)c2ccccc2)CC1)c1c(N)n(CC(C)C)c(=O)[nH]c1=O	9.18% (inactive)
CCC(CO)Oc1cc(NC(=O)c2ccc(Cl)cc2)c2ncn(C(C)C)c2c1 (centres undefined)	13% (inactive)
CC(C)N(Cc1ccccc1)C(=O)COC(=O)c1cnccn1	-8.35% (inactive)
CCC(CO)Oc1cc(NC(=O)c2cccc3ccccc23)c2ncn(C(C)C)c2c1 (centres undefined)	18.7% (inactive)
Nc1ccc(C(=O)Nc2ccccc2N)cc1	-1.77% (inactive)
COc1ccc(C2NC(=O)C(=O)/C2=C(\O)c2ccc(Cl)cc2)cc1OC (centres undefined)	2.96% (inactive)

Structure (SMILES)	inhibition
CC(CC(=O)N1CCN(c2ccccc2)CC1)c1ccccc1 (centres undefined)	-0.94% (inactive)
CCOC(=O)N1CCN(S(=O)(=O)c2ccc(-n3cnnn3)cc2)CC1	-0.87% (inactive)
CCN(CC)c1ccc2cc(C(N)=O)/c(=N\NC(=O)c3ccncc3)oc2c1	48.4% (active)
CCn1nc(C)cc1C(=O)N1CCCC(C(=O)c2cccc(OC)c2)C1 (centres undefined)	-1.89% (inactive)
Cc1ccc(Nc2nc(Cl)c(C=O)s2)cc1	-3.94% (inactive)
CCc1nc2ccc(C(=O)N3CCN(c4cccc(Cl)c4)CC3)cc2nc1CC	-11.3% (inactive)
CCOC(=O)c1cc(C#N)c(N2CCCCC2)nc1-c1ccccc1	-11.5% (inactive)
CCCNCc1cc(OCC)c(OCC(=O)Nc2ccccc2)cc1Br	-9.46% (inactive)
COc1ccc2nc(N3CCCC(O)C3)c(C#N)cc2c1 (centres undefined)	19.4% (inactive)
COC(=O)C1=CN(c2ccc(F)c(F)c2)C=C(C(=O)OC)C1c1ccc([N+](=O)[O-])cc1	-1.25% (inactive)
COc1ccc(C(=O)C2CCCN(C(=O)c3cnsn3)C2)c(C)c1 (centres undefined)	13.4% (inactive)
CCN1C(=O)c2cccc3c(N)ccc1c23	45.6% (active)
CN1CCC(OC(=O)COc2ccc(Cl)cc2Cl)CC1	-6% (inactive)
S=C(NCCC1=CCCCC1)Nc1ccccc1	9.47% (inactive)
CN(CCc1ccccn1)C1CCCN(S(=O)(=O)c2ccccc2Cl)C1 (centres undefined)	-0.19% (inactive)
O=C1c2ccccc2C(=O)c2c1cccc2N1CCN(Cc2ccccc2)CC1	34.3% (inactive)
O=C(Nc1ccc2c(c1)OCCO2)C1CCCC1	0.16% (inactive)
Cc1ccc(Cl)c(OCC(=O)N(C)CC(=O)Nc2ccc(N3CCOCC3)cc2)c1	-6.09% (inactive)
CC1CCC2(CC1)NC(=O)N(Cc1nnc(-c3cccs3)o1)C2=O (centres undefined)	11.6% (inactive)
Cc1ccc(N2CCN(C3=NC(=O)/C(=C\c4cccs4)S3)CC2)cc1	53% (active)
O=C(CSc1ncnc2sccc12)N1CCN(C(=O)c2cccs2)CC1	6.26% (inactive)
CN1CCN(c2ccc(NC(=O)COc3ccc(Cl)cc3Cl)cc2)CC1	54.8% (active)
Cc1ccc(C(C)NC(=O)Cn2nc(C)c([N+](=O)[O-])c2C)cc1 (centres undefined)	11.6% (inactive)
O=C(CN(C(=O)c1csnn1)c1ccc(Br)cc1)NC1CCCC1	5.56% (inactive)

Structure (SMILES)	inhibition
CC(C)n1cnc2c(NCc3ccccc3)cc(N[C@@H](CO)Cc3ccccc3)cc21	62% (active)
O=C(c1cccc(C(=O)N2CCN(c3ccc(F)cc3)CC2)c1)N1CCN(c2ccc(F)cc2)CC1	62.3% (active)
C#CCOCCOCCOCCNc1nc(N2CCN(C(=O)CCCCCCCCCCNC(=O)Cn3cc(CCCCCN)nn3)CC2)nc(N2CCN(C(=O)CCCCCCCCCCNC(=O)[C@H](CO)n3cc(CCCSC)nn3)CC2)n1	75.8% (active)
O=C(NCC(=O)N1CCN(c2ccccc2F)CC1)c1cccs1	3.72% (inactive)
O=C1c2ccccc2C(=O)c2c1cccc2N1CCN(CCO)CC1	10% (inactive)
Cc1ccc(C23CC4CC(CC(C(=O)NCC(=O)O)(C4)C2)C3)cc1	5.03% (inactive)
O=C(C1CCCN1S(=O)(=O)c1ccc(Br)cc1)N1CCOCC1 (centres undefined)	12.8% (inactive)
CC[N+](C)(CC)CCC[n+]1c(-c2ccccc2)c2cc(N)ccc2c2ccc(N)cc21	65.2% (active)
COc1ccc(CCNC(=O)CN(c2ccccc2)S(C)(=O)=O)cc1	11.1% (inactive)
CCc1nc(NCCO)c(C#N)c2c1CCCC2	7.84% (inactive)
CC(C)n1cnc2c(NCc3ccccc3)cc(OCC3CCN(C)CC3)cc21	83.8% (active)
COc1ccc(Cl)cc1NC(=O)CN1CCN(C(=O)N2CCOCC2)CC1	-6.54% (inactive)
CCc1ccc(S(=O)(=O)Nc2ccc(C)c(NS(C)(=O)=O)c2)cc1	-2.02% (inactive)
CCC(CO)Oc1cc(NC(=O)c2cccc(F)c2)c2ncn(C(C)C)c2c1 (centres undefined)	3.94% (inactive)
O=C(c1cc(C(=O)N2CCN(c3ccc(F)cc3)CC2)cc([N+](=O)[O-])c1)N1CCN(c2ccc(F)cc2)CC1	43.4% (active)
NC(=O)c1cc2ccccc2o/c1=N/NC(=O)c1cccc(F)c1	11.6% (inactive)
O=C1NC(Cc2ccc(O)cc2)c2nc3ccc(Cl)cc3c(=O)n2-c2ccccc21 (centres undefined)	12.8% (inactive)
O=C(Nc1ccc(Cl)cc1)N1CCc2[nH]c3ccccc3c2C1	14.6% (inactive)
C#CCOCCOCCOCCNc1nc(N2CCN(C(=O)CCCCCCCCCCNC(=O)[C@H](CCCCN)n3cc(C)nn3)CC2)nc(N2CCN(C(=O)CCCCCCCCCCNC(=O)[C@H](CO)n3cc(CCCSC)nn3)CC2)n1	35.2% (inactive)
O=C1N[C@H](Cc2c[nH]c3ccccc23)COC(=O)[C@H](Cc2ccc(F)cc2)C/C=C\C[C@H]1CC(=O)N(CCO)Cc1ccccc1	45.9% (active)
CCN1C(=O)c2cccc3c(S(=O)(=O)Nc4ccccc4O)ccc1c23	4.31% (inactive)
COc1ccc(CSc2nnnn2-c2ccc(O)cc2)cc1F	-18.7% (inactive)
